According to PubChem BioAssay AID1159580 (chemical genetic matrix, 2015):
Out of some 5,500 compounds screened, about 2,000 (36%) were called active. Roughly 18% stayed inconclusive and do not appear here. Cut-off read from the data, not from the text of the source: active = normalized growth mostly below about 0.91 (no sharp cut-off); inconclusive = no clear call, values can overlap the other calls; inactive = mostly above about 0.92. The list shows a part of the results.

Assay: chemical genetic growth profiling, strain panel (AID 1159580);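 note: tested at 20 µM; growth read once vehicle control cultures reached saturation at 30 °C; 1 = growth at the plate median or of vehicle wells; lower values mean less growth of the strain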
Details: S. cerevisiae deletion strains, growth OD
[1] = locus YHR030C, strain SLT2, stronger effect = lower value
[2] = locus YHR079C, strain IRE1, stronger effect = lower value
[3] = locus YJL095W, strain BCK1, stronger effect = lower value
[4] = locus YJR066W, strain TOR1, stronger effect = lower value
[5] = locus YLR113W, strain HOG1, stronger effect = lower value
[6] = locus YNL183C, strain NPR1, stronger effect = lower value
[7] = locus YOR231W, strain MKK1, stronger effect = lower value
[8] = locus YPL256C, strain CLN2, stronger effect = lower value

Measured: normalized growth

O=C(Nc1cccc(C(F)(F)F)c1)Oc1ccc(F)cc1Cl
active: [1] 0.822 | [5] 0.762 | [8] 0.778
inactive: locus YAR019C, strain CDC15, stronger effect = lower value 0.977 | locus YBL105C, strain PKC1, stronger effect = lower value 0.977 | locus YBR135W, strain CKS1, stronger effect = lower value 0.982 | locus YBR136W, strain MEC1, stronger effect = lower value 0.98 | locus YBR160W, strain CDC28, stronger effect = lower value 0.979 | locus YDL017W, strain CDC7, stronger effect = lower value 0.985 | locus YDL028C, strain MPS1, stronger effect = lower value 0.977 | locus YDL101C, strain DUN1, stronger effect = lower value 0.992 | locus YDL108W, strain KIN28, stronger effect = lower value 0.97 | locus YDL132W, strain cdc53, stronger effect = lower value 0.974 | locus YDL214C, strain PRR2, stronger effect = lower value 0.978 | locus YDR052C, strain DBF4, stronger effect = lower value 0.985 | locus YDR054C, strain cdc34, stronger effect = lower value 0.975 | locus YDR226W, strain ADK1, stronger effect = lower value 0.975 | locus YDR477W, strain SNF1, stronger effect = lower value 0.993 | locus YER123W, strain YCK3, stronger effect = lower value 0.965 | locus YER133W, strain GLC7, stronger effect = lower value 0.983 | locus YFL009W, strain cdc4, stronger effect = lower value 0.974 | locus YFL029C, strain CAK1, stronger effect = lower value 0.977 | locus YFR003C, strain YPI1, stronger effect = lower value 0.982 | locus YFR019W, strain FAB1, stronger effect = lower value 0.987 | locus YFR028C, strain CDC14, stronger effect = lower value 0.98 | locus YGR040W, strain KSS1, stronger effect = lower value 0.977 | locus YGR052W, strain FMP48, stronger effect = lower value 1 | locus YGR092W, strain DBF2, stronger effect = lower value 0.951 | [2] 0.87 | locus YHR082C, strain KSP1, stronger effect = lower value 1.1 | locus YHR205W, strain SCH9, stronger effect = lower value 0.951 | locus YIL147C, strain SLN1, stronger effect = lower value 0.975 | [3] 0.955 | locus YJL128C, strain PBS2, stronger effect = lower value 0.947 | locus YJL157C, strain FAR1, stronger effect = lower value 0.98 | locus YJR016C, strain ILV3, stronger effect = lower value 0.984 | locus YJR066W, strain TOR1 (second series), stronger effect = lower value 0.938 | [4] 1.04 | locus YKL048C, strain ELM1, stronger effect = lower value 1 | locus YKL067W, strain YNK1, stronger effect = lower value 1.01 | locus YKL101W, strain HSL1, stronger effect = lower value 0.983 | locus YKL193C, strain SDS22, stronger effect = lower value 0.983 | locus YKL203C, strain TOR2, stronger effect = lower value 1.02 | locus YLR133W, strain CKI1, stronger effect = lower value 0.976 | locus YLR403W, strain SFP1, stronger effect = lower value 0.964 | locus YML070W, strain DAK1, stronger effect = lower value 0.979 | locus YMR001C, strain CDC5, stronger effect = lower value 0.984 | locus YMR205C, strain PFK2 (second series), stronger effect = lower value 1 | locus YMR277W, strain FCP1, stronger effect = lower value 0.977 | locus YNL006W, strain LST8, stronger effect = lower value 0.976 | locus YNL020C, strain ARK1, stronger effect = lower value 0.967 | locus YNL161W, strain CBK1, stronger effect = lower value 0.983 | [6] 0.998 | locus YNL207W, strain RIO2, stronger effect = lower value 0.972 | locus YNL222W, strain SSU72, stronger effect = lower value 0.973 | locus YNL307C, strain MCK1 (second series), stronger effect = lower value 0.982 | locus YOL078W, strain AVO1, stronger effect = lower value 0.983 | locus YOL136C, strain PFK27, stronger effect = lower value 0.969 | locus YOR061W, strain CKA2, stronger effect = lower value 0.983 | locus YOR119C, strain RIO1, stronger effect = lower value 1.05 | [7] 0.912 | locus YOR329C, strain SCD5, stronger effect = lower value 0.979 | locus YPL031C, strain PHO85, stronger effect = lower value 0.97 | locus YPL153C, strain RAD53, stronger effect = lower value 0.974 | locus YPL204W, strain HRR25, stronger effect = lower value 0.992 | locus YPL209C, strain IPL1, stronger effect = lower value 0.979 | locus YPR025C, strain CCL1, stronger effect = lower value 0.979 | locus YPR106W, strain ISR1, stronger effect = lower value 0.99 | locus YPR111W, strain DBF20, stronger effect = lower value 0.964 | strain NNK1, stronger effect = lower value 0.989 | strain TSCII, stronger effect = lower value 0.972

O=C(NC(=O)c1c(F)cccc1F)Nc1cc(Cl)c(OC(F)(F)C(F)C(F)(F)F)cc1Cl (stereo unspecified)
inactive: locus YAL021C, strain ccr4, stronger effect = lower value 0.983 | locus YAL026C, strain drs2, stronger effect = lower value 0.987 | locus YAL030W, strain snc1, stronger effect = lower value 0.998 | locus YBL061C, strain skt5, stronger effect = lower value 0.974 | locus YBR009C, strain hhf1, stronger effect = lower value 0.997 | locus YBR023C, strain chs3, stronger effect = lower value 0.981 | locus YBR171W, strain sec66, stronger effect = lower value 0.987 | locus YBR231C, strain swc5, stronger effect = lower value 0.977 | locus YBR279W, strain paf1, stronger effect = lower value 0.988 | locus YCL011C, strain gbp2, stronger effect = lower value 0.987 | locus YCL016C, strain dcc1, stronger effect = lower value 0.988 | locus YCL061C, strain MRC1, stronger effect = lower value 0.989 | locus YCL069W, strain vba3, stronger effect = lower value 0.99 | locus YCR088W, strain abp1, stronger effect = lower value 0.988 | locus YDL005C, strain med2, stronger effect = lower value 0.984 | locus YDL040C, strain nat1, stronger effect = lower value 0.98 | locus YDR001C, strain nth1, stronger effect = lower value 0.991 | locus YDR069C, strain doa4, stronger effect = lower value 0.989 | locus YDR137W, strain rgp1, stronger effect = lower value 0.988 | locus YDR159W, strain sac3, stronger effect = lower value 1 | locus YDR195W, strain ref2 1.01 | locus YDR297W, strain sur2, stronger effect = lower value 0.978 | locus YDR334W, strain swr1, stronger effect = lower value 0.981 | locus YDR335W, strain msn5, stronger effect = lower value 0.99 | locus YDR392W, strain spt3, stronger effect = lower value 0.98 | locus YEL003W, strain gim4, stronger effect = lower value 1.01 | locus YEL037C, strain rad23, stronger effect = lower value 0.991 | locus YEL061C, strain CIN8 (second series), stronger effect = lower value 0.995 | locus YER015W, strain faa2, stronger effect = lower value 0.983 | locus YER016W, strain bim1, stronger effect = lower value 0.996 | locus YER111C, strain swi4, stronger effect = lower value 0.982 | locus YER155C, strain BEM2 (second series), stronger effect = lower value 0.998 | locus YFR010W, strain ubp6, stronger effect = lower value 0.986 | locus YGL167C, strain pmr1, stronger effect = lower value 0.977 | locus YGL173C, strain kem1, stronger effect = lower value 0.999 | locus YGL227W, strain vid30, stronger effect = lower value 0.997 | locus YGL240W, strain doc1, stronger effect = lower value 0.99 | locus YGL253W, strain hxk2, stronger effect = lower value 0.987 | locus YHR013C, strain ard1, stronger effect = lower value 0.96 | locus YHR027C, strain rpn1, stronger effect = lower value 0.996 | [1] 1.04 | [2] 1.03 | locus YHR142W, strain chs7, stronger effect = lower value 0.997 | locus YJL092W, strain hpr5, stronger effect = lower value 0.993 | locus YJL095W, strain BCK1 (second series), stronger effect = lower value 0.986 | [3] 1.04 | locus YJL115W, strain asf1, stronger effect = lower value 0.987 | locus YJL129C, strain trk1, stronger effect = lower value 0.988 | locus YJL154C, strain vps35, stronger effect = lower value 0.985 | locus YJL164C, strain tpk1, stronger effect = lower value 0.988 | locus YJL166W, strain qcr8, stronger effect = lower value 0.995 | locus YJL187C, strain SWE1, stronger effect = lower value 0.986 | [4] 0.977 | locus YKL160W, strain elf1, stronger effect = lower value 0.983 | locus YKR026C, strain gcn3, stronger effect = lower value 0.989 | locus YKR091W, strain srl3, stronger effect = lower value 0.989 | locus YLL001W, strain dnm1, stronger effect = lower value 0.996 | locus YLL026W, stronger effect = lower value 0.995 | locus YLL041C, strain sdh2, stronger effect = lower value 0.994 | locus YLR027C, strain aat2, stronger effect = lower value 0.993 | [5] 1.01 | locus YLR221C, strain rsa3, stronger effect = lower value 0.984 | locus YLR258W, strain gsy2, stronger effect = lower value 0.999 | locus YLR262C, strain YPT6 (second series), stronger effect = lower value 0.995 | locus YLR320W, strain mms22, stronger effect = lower value 0.981 | locus YLR342W, strain FKS1, stronger effect = lower value 0.985 | locus YLR357W, strain rsc2, stronger effect = lower value 0.994 | locus YLR370C, strain arc18, stronger effect = lower value 0.986 | locus YLR384C, strain iki3, stronger effect = lower value 0.976 | locus YML120C, strain ndi1, stronger effect = lower value 0.987 | locus YMR058W, strain fet3, stronger effect = lower value 0.994 | locus YMR125W, strain sto1, stronger effect = lower value 0.979 | locus YMR129W, stronger effect = lower value 0.997 | locus YMR205C, strain PFK2, stronger effect = lower value 0.982 | locus YMR231W, strain pep5, stronger effect = lower value 1 | locus YNL071W, strain lat1, stronger effect = lower value 0.992 | [6] 0.973 | locus YNL209W, strain ssb2, stronger effect = lower value 0.978 | locus YNL248C, strain rpa49, stronger effect = lower value 0.991 | locus YNL322C, strain KRE1 (second series), stronger effect = lower value 0.993 | locus YNR049C, strain mso1, stronger effect = lower value 0.986 | locus YOR001W, strain rrp6, stronger effect = lower value 0.987 | locus YOR070C, strain gyp1, stronger effect = lower value 0.989 | locus YOR080W, strain dia2, stronger effect = lower value 0.991 | locus YOR083W, strain WHI5, stronger effect = lower value 0.988 | locus YOR106W, strain vam3, stronger effect = lower value 0.994 | [7] 0.992 | locus YOR265W, strain rbl2, stronger effect = lower value 0.985 | locus YOR270C, strain vph1, stronger effect = lower value 0.987 | locus YOR290C, strain snf2, stronger effect = lower value 0.977 | locus YPL051W, strain arl3, stronger effect = lower value 0.997 | locus YPL078C, strain atp4, stronger effect = lower value 0.99 | locus YPL106C, strain sse1, stronger effect = lower value 0.976 | locus YPL240C, strain hsp82, stronger effect = lower value 0.984 | [8] 1.03
